Experimental data taken from PubChem BioAssay (Tox21).
A number with no mark means an inactive call. The call rests on the fitted dose curve.

These compounds were tested against Gonadotropin-releasing hormone receptor (Homo sapiens) (UniProt P30968) (assay: Human gonadotropin-releasing hormone receptor (GnRHR) small molecule agonists, calcium flux assay in GnRHR-HEK293 cells (AID 1920063; further: nearly all actives have a fitted effect of over 35% in size)). Conditions: calcium flux fluorescence, agonist mode; series mostly up to 57.6 µM; activity change: at the top concentration.
Description: National Center for Advancing Translational Sciences [NCATS]
Division of Preclinical Innovation [DPI]
U.S. Environmental Protection Agency [EPA]
National Institutes of Environmental Health Sciences [NIEHS]
National Toxicology Program [NTP]
U.S. Food and Drug Administration [FDA]
Gonadotropin-releasing hormone receptor (GnRHR) is a G-protein-coupled receptor (GPCR) and acts (through phospholipase C) to increase intracellular inositol trisphosphate and then release intracellular calcium stores. Cell-based GnRHR-Hek293 calcium influx assay is using HEK293 cells that have been genetically engineered to express the human GnRHR, which activity can be measured by calcium signaling. A compound/drug can activate (agonist) GnRHR that can be monitored by levels of intracellular calcium.
GnRHR-HEK293 cells developed by Codex Corp contain human GnRHR reporter gene, which was stably integrated into HEK 293 cells. The compound activation can be detected by fluorescence intensity via calcium flux assay. This cell line has been used to screen the Tox21 10K compound library to identify GnRHR agonists.
GnRHR-Hek293 cells were dispensed at 1500cells/4uL/well in 1536-well black wall/clear bottom plates using a multidrop dispenser. After the assay plates were incubated at a 37 C/5% CO2 incubator for 18 hours, 4 uL of Calcium Dye Solution was added to each well. The plates were incubated at 37 C for 1 hour. For agonist mode, 23 nL of compounds dissolved in DMSO, positive controls or DMSO only was transferred to the assay plate by a pin tool station. The fluorescence intensity in the plates was measured using FDSS 7000EX kinetic plate reader with a filter set of Ex/Em=480/540 for 3 min at 1 sec intervals. Each test compound was measured at 15 concentrations and in triplicates.
On the % scale 0 is the no-effect control and ±100 the full control effect.

Chain of Gonadotropin-releasing hormone receptor (Homo sapiens) (P30968 whole entry, looked up): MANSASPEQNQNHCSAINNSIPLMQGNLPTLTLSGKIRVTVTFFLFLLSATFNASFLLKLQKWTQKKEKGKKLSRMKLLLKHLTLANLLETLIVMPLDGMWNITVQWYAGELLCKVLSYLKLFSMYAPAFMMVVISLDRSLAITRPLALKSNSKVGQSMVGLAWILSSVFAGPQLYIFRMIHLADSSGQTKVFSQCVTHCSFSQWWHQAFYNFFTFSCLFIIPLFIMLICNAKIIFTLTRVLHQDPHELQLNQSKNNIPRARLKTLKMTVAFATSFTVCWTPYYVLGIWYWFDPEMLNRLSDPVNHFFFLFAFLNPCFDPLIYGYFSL

Row | SMILES | activity change
1 | N=C(N)c1ccc(OCCCOc2ccc(C(=N)N)cc2)cc1 | 0.754% [at 26.4 µM, hits give high values]
2 | CC(C)(O)CCCC1=CCC(C=O)CC1 (stereo not given) | 0.039%
3 | Cc1nc(-c2ccc(OCC(C)C)c(C#N)c2)sc1C(=O)O | -1.82% [at 26.4 µM, hits give high values]
4 | O=C(OCC1(COC(=O)c2cccnc2)CCCC(COC(=O)c2cccnc2)(COC(=O)c2cccnc2)C1O)c1cccnc1 | -1.36% [at 26.4 µM, hits give high values]
5 | CN(C)CCCOc1nn(Cc2ccccc2)c2ccccc12 | 0.0349% [at 26.4 µM, hits give high values]
6 | CC(=O)c1cnccn1 | -1.15%
7 | CC[N+](CC)(CC)CCOc1cccc(OCC[N+](CC)(CC)CC)c1OCC[N+](CC)(CC)CC | 0.889% [at 26.4 µM, hits give high values]
8 | O=C(Nc1ccc(Cl)c(Cl)c1)C1CC1 | -0.001% [at 26.4 µM, hits give high values]
9 | Cc1cc(C)c(O)c(C(C)(C)C)c1 | -0.738%
10 | C=C[C@@H](C)CCC=C(C)C | 0.0565%
11 | Oc1cc2ccccc2cc1O | -0.658%
12 | OCCN(CCO)c1cccc(Cl)c1 | -0.864%
13 | Clc1nc(C(Cl)(Cl)Cl)c(Cl)c(Cl)c1Cl | 0.488%
14 | CC(C)Nc1cccnc1N1CCN(C(=O)c2cc3cc(NS(C)(=O)=O)ccc3[nH]2)CC1 | 2.95% [at 26.4 µM, hits give high values]
15 | Cc1c(C)c2c(c(C)c1OC(=O)CCC(=O)O)CC[C@@](C)(CCC[C@H](C)CCC[C@H](C)CCCC(C)C)O2 | -0.862%
16 | CC(=O)OCC(C)C | 0.898%
17 | O=[N+]([O-])c1cccc(I)c1 | -1.2%
18 | CC(C)(C)NCC(O)COc1ccc(NC(=O)NC2CCCCC2)cc1 (stereo not given) | -1.38% [at 26.4 µM, hits give high values]
19 | CCCCOC(=O)[C@@H](C)Oc1ccc(Oc2ccc(C(F)(F)F)cn2)cc1 | -0.243%
20 | CCOC(=O)OCC/C(SC(=O)OCC)=C(\C)N(C=O)Cc1cnc(C)nc1N | -0.219% [at 26.4 µM, hits give high values]

Row | SMILES | activity change
21 | CCC(=O)Oc1ccc2c(c1)CC[C@@H]1[C@@H]2CC[C@@]2(C)[C@H]1C[C@@H](OC(=O)CC)[C@@H]2OC(=O)CC | 0.811% [at 26.4 µM, hits give high values]
22 | CCCCCCCCCC(=O)N(C)C | -0.853%
23 | O=C(O)c1cccc(N(Cc2cccnc2)c2ccc(OC(F)F)c(OC(F)F)c2)c1 | -1.47%
24 | O=C(COCCOCCOCC(=O)Nc1c(I)cc(I)c(C(=O)O)c1I)Nc1c(I)cc(I)c(C(=O)O)c1I | -0.384% [at 26.4 µM, hits give high values]
25 | C[N+]1(C)CCC(=C(c2ccccc2)c2ccccc2)CC1 | -0.956% [at 26.4 µM, hits give high values]
26 | CCN1CCC[C@H]1CNC(=O)c1cc(S(N)(=O)=O)ccc1OC | -0.95% [at 26.4 µM, hits give high values]
27 | COc1cc2c(N3CCN(C(=O)Nc4ccc(OC(C)C)cc4)CC3)ncnc2cc1OCCCN1CCCCC1 | 15.1% [at 26.4 µM, hits give high values]
28 | CCCN(CCC)c1c([N+](=O)[O-])cc(C(F)(F)F)c(N)c1[N+](=O)[O-] | 1.3%
29 | S=C(SSSSSSC(=S)N1CCCCC1)N1CCCCC1 | 9.84% [at 11.8 µM, hits give high values]
30 | CC(C)=CCC1C(=O)N(c2ccccc2)N(c2ccccc2)C1=O | -0.084% [at 26.4 µM, hits give high values]
31 | O=C(O)Cc1sc(-c2ccccc2)nc1-c1ccc(Cl)cc1 | -1.3% [at 26.4 µM, hits give high values]
32 | C/C(=N\O)c1ccc(OCC(=O)N2CCCCC2)cc1 | 0.717% [at 26.4 µM, hits give high values]
33 | COc1ccc(N)c([N+](=O)[O-])c1 | 0.277%
34 | CCCOC(=O)c1ccc(N)cc1 | -0.0909% [at 26.4 µM, hits give high values]
35 | CC(=O)CC(=O)Nc1ccc(C)cc1C | -1.06%
36 | C=CC(=O)OCC(CO)(COCC(COC(=O)C=C)(COC(=O)C=C)COC(=O)C=C)COC(=O)C=C | 0.162%
37 | O=C(O)c1snc(Cl)c1Cl | -0.379%
38 | CCc1ccc(O)c(OC)c1 | -0.0754%
39 | NCC(=O)O | 1.37% [at 11.8 µM, hits give high values]
40 | O=C(O)c1cc(-c2ccc(F)cc2F)ccc1O | 0.405% [at 26.4 µM, hits give high values]
